The nature of this test: qHTS profiling of the MIPE4 collection as inhibitors of Plasmodium falciparum (DD2) proliferation (AID 743345). To be noted: P. falciparum Dd2 in erythrocytes, SYBR Green DNA, 72 h; at 28.5 µM (top of the series) unless noted. The gist of the method:
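Erythrocytes infected with P. falciparum (0.3% parasitemia, 2.5% hematocrit) incubated with compounds 72 h at 37 C, 5% CO2. Lysis with saponin/Triton buffer containing SYBR Green I, overnight at room temperature in the dark; DNA fluorescence (485/535 nm) normalised to 0.29 uM artemisinin and DMSO.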
With `COC(c1ccccc1)(c1ccccc1)[C@H](Oc1nc(C)cc(C)n1)C(=O)O`, the parasite growth remaining, % of DMSO control (lower = more inhibition) was determined as 102%.
Consider `NC1(c2ccc(-c3nc4ccn5c(=O)[nH]nc5c4cc3-c3ccccc3)cc2)CCC1`, for which the parasite growth remaining, % of DMSO control (lower = more inhibition) turned out to be 17.9%.
Turning to `COc1cc2c(Nc3ccc(Br)cc3F)ncnc2cc1OCC1CCN(C)CC1`, the parasite growth remaining, % of DMSO control (lower = more inhibition) was 7.29%.
As for `C#CCN[C@@H]1CCc2ccccc21`, the figure is 129%; as for `Cc1cccc(Nc2ccncc2S(=O)(=O)NC(=O)NC(C)C)c1`, 104%.
As to `CC(C)C[C@H](NC(=O)[C@H](CCc1ccccc1)NC(=O)CN1CCOCC1)C(=O)N[C@@H](Cc1ccccc1)C(=O)N[C@@H](CC(C)C)C(=O)[C@@]1(C)CO1`, the parasite growth remaining, % of DMSO control (lower = more inhibition) was determined as 7.08%.
Consider `O=C(O)c1cn(C2CC2)c2cc(N3CCNCC3)c(F)cc2c1=O`, for which the parasite growth remaining, % of DMSO control (lower = more inhibition) was found to be 85.5%.
As to `CCC(C)(C)c1ccc(CC(C)CN2C[C@@H](C)O[C@@H](C)C2)cc1` (stereo partly specified), the parasite growth remaining, % of DMSO control (lower = more inhibition) stood at 82.2%.
For the molecule `CC(C)OC(=O)C(C(=O)OC(C)C)=C1SC=CS1`, the parasite growth remaining, % of DMSO control (lower = more inhibition) came to 117%.
With `CC1=CC(=O)c2ccccc2C1=O`, the parasite growth remaining, % of DMSO control (lower = more inhibition) worked out at 48%.
In the case of `Nc1nc(=S)c2[nH]cnc2[nH]1`, the parasite growth remaining, % of DMSO control (lower = more inhibition) is 101%.
For the molecule `COC(=O)Nc1nc2ccc(Sc3ccccc3)cc2[nH]1`, the parasite growth remaining, % of DMSO control (lower = more inhibition) was 99.3%.
Regarding `N[C@@H](C(=O)N[C@@H]1C(=O)N2C(C(=O)O)=C(Cl)CS[C@H]12)c1ccccc1`, the parasite growth remaining, % of DMSO control (lower = more inhibition) worked out at 96.8%.
As to `COc1ncnc(NS(=O)(=O)c2ccc(N)cc2)c1OC`, the parasite growth remaining, % of DMSO control (lower = more inhibition) came out at 105%.
For `CN(C)CCc1c[nH]c2ccc(CS(=O)(=O)N3CCCC3)cc12`, the parasite growth remaining, % of DMSO control (lower = more inhibition) was 92.8%.
As for `CNS(=O)(=O)CCc1ccc2[nH]cc(C3CCN(C)CC3)c2c1`, the figure is 87.2%; as for `CN1CCN(c2c(F)cc3c(=O)c(C(=O)O)cn4c3c2OCN4C)CC1`, 95.5%.
`O=c1cc(O)c(Cl)c[nH]1`: the parasite growth remaining, % of DMSO control (lower = more inhibition) came to 122%.
Take `CCCN[C@H]1CCc2nc(N)sc2C1`: the parasite growth remaining, % of DMSO control (lower = more inhibition) worked out at 92.8%.
Take `CC(C)Cn1cnc2c(N)nc3ccccc3c21`: the parasite growth remaining, % of DMSO control (lower = more inhibition) was 74.5%.
Turning to `CCC(=O)O[C@]1(C(=O)CCl)[C@@H](C)C[C@H]2[C@@H]3CCC4=CC(=O)C=C[C@]4(C)[C@@]3(F)[C@@H](O)C[C@@]21C`, the parasite growth remaining, % of DMSO control (lower = more inhibition) amounted to 55.4%.
On to `CC(=O)Oc1ccccc1C(=O)Nc1ncc([N+](=O)[O-])s1`, for which the parasite growth remaining, % of DMSO control (lower = more inhibition) was found to be 8.2% [at 57.5 µM].
Take `C1CCC(C(CC2CCCCN2)C2CCCCC2)CC1` (stereo unspecified): the parasite growth remaining, % of DMSO control (lower = more inhibition) came out at 7.9%.
As for `Nc1[nH]c(=O)ncc1F`, the figure is 104%.
As for `Nc1nc(N)nc(-c2cc(Cl)ccc2Cl)n1`, the figure is 88.9%; as for `CO[C@@]12[C@H](COC(N)=O)C3=C(C(=O)C(C)=C(N)C3=O)N1C[C@@H]1N[C@@H]12`, 7.06%.
For the molecule `CNC(=O)c1cc(Oc2ccc(NC(=O)Nc3ccc(Cl)c(C(F)(F)F)c3)cc2)ccn1`, the parasite growth remaining, % of DMSO control (lower = more inhibition) was determined as 14%.
Consider `NC(=O)N1c2ccccc2CC(=O)c2ccccc21`, for which the parasite growth remaining, % of DMSO control (lower = more inhibition) worked out at 96.7%.
For `C[C@@H]1CN(c2c(F)c(N)c3c(=O)c(C(=O)O)cn(C4CC4)c3c2F)C[C@H](C)N1`, the parasite growth remaining, % of DMSO control (lower = more inhibition) came out at 83% [at 9.64 µM].
On to `CS(=O)(=O)c1ccc([C@@H](O)[C@@H](CO)NC(=O)C(Cl)Cl)cc1`, for which the parasite growth remaining, % of DMSO control (lower = more inhibition) turned out to be 51.5%.
Take `CCc1c2c(nc3ccc(OC(=O)N4CCC(N5CCCCC5)CC4)cc13)-c1cc3c(c(=O)n1C2)COC(=O)[C@]3(O)CC`: the parasite growth remaining, % of DMSO control (lower = more inhibition) came out at 59.3%.
